Assay [1] is described as follows: inhibitors of TNFa-induced NFkB p65 translocation, primary screen, imaging, HUVEC, MLSMR starter and 10KST1 sets (AID 438;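 active = inhibition above 20% together with a positive visual image hit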;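 also: compound added about 3h40 before a 20 min TNFalpha stimulation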;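 as to inhibition: signal is the nuclear over cytoplasmic p65 intensity ratio per well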). The following applies: HUVEC TNFa-induced p65 nuclear translocation; cell count: measured here: nuclei count (cytotoxicity indicator), at 2.08 µM; inhibition: at 2 µM, stronger effect = higher value, 0% TNFa-plus-vehicle, 100% no-TNFa wells.
Assay [2] is described as follows: inhibitors of mutant huntingtin aggregation, primary screen, imaging, exon1htt(103Q)mCFP cells, high-content imaging (AID 483;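 active = visual image review flags a hit and inhibition of aggregation exceeds 20%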;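 also: compound exposure lasted 3 days before fixation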;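 as to nuclei count: percent of the per-plate median nuclei count of sample wells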). The following applies: exon1htt(103Q)mCFP cell line, aggregate imaging, at 2 µM; inhibition of aggregation: stronger effect = higher value; nuclei count: measured here: cell count, toxicity.
A short description of assay [3]: inhibitors of E-selectin induction by TNFa, primary screen, imaging, HUVEC, immunofluorescence, MLSMR starter and 10KST1 sets (AID 487).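 As to inhibition: signal is fraction of cell area covered by stained E-selectin grains.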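 As to nuclei count: 100% = median nuclei count of all wells on the same plate.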 As to conditions: HUVEC TNFalpha-induced E-selectin immunofluorescence imaging, at 2 µM; inhibition: stronger effect = higher value; nuclei count: measured here: cell number, toxicity.
In assay [4] the target is Voltage-gated potassium channel subunit beta-2 (Rattus norvegicus) (UniProt P62483). Description: KvBeta enzyme negative modulators, primary screen, biochemical, NADPH fluorescence (AID 622;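 active = fluorescence slope higher than the sample average by over 3 SD, cut at about -0.22 in these data, passing the limit was not always enough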;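 also: slope of raw intensity against log time taken from 70 to 1610 s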). As to conditions: recombinant KvBeta, 4-cyanobenzaldehyde reduction, at 10 µM, stronger effect = higher value.
Assay [5] shares this target. Description: KvBeta positive modulators, primary screen, biochemical, NADPH fluorescence (AID 623;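 active = NADPH fluorescence slope more negative than the mean of all samples by about 3 SD, 99.7% confidence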;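 also: fluorescence intensity change per second fitted from 20 to 320 s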). The following applies: Recombinant KvBeta, NADPH fluorescence decrease slope, 10 min; at 10 µM; stronger effect = lower value.
Assay [6] deals with Alpha-2C adrenergic receptor (Homo sapiens) (UniProt P18825). Description: modulators of alpha2C/GIRK thallium flux, primary screen, cell-based, HEK293 alpha2C/GIRK1/2 (AID 624;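 active = fluorescence slope after compound addition differing from the mean of all screened samples at 99.7% confidence, in either direction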;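 also: slope of fluorescence ratio to pre-addition baseline per second over 15 to 24 s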). The following applies: thallium flux BTC fluorescence, at 10 µM, actives lie on both sides.
Assay [7] can be described thus: inhibitors of Sendai virus-induced IRF3 signaling, primary screen, TLR/RLR signaling modifier project, cell-based, Sendai virus stimulus, luciferase, 10K MLSCN set (AID 602276;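 active = inhibition at or above 50% at 10 µM; inactive = inhibition below 50%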;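 also: firefly luciferase from ISG56 promoter only with Renilla not read in this screen; 0% = Sendai virus plus DMSO and 100% = medium plus DMSO without virus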). The following applies: HEK293 RL24 IRF3 luciferase reporter, at 10 µM, stronger effect = higher value.
Assay [8] in a line: inhibitors of poly I:C-induced TLR3 signaling, primary screen, cell-based, poly I:C stimulus, luciferase, 10K MLSCN set (AID 602277;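 active = inhibition of the reporter signal at or above 50%; inactive = inhibition below 50%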). The following applies: HEK293-TLR3 RL24 IRF3 luciferase reporter, at 10 µM, stronger effect = higher value. A general note: In a reporter assay the amount or activity of a reporter protein is the signal.

Consider 14 compounds from PubChem BioAssay.

The source made the active and inactive calls.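 The calls were made as follows, unless noted: active = visually confirmed hit in the image check and inhibition above 20%; inconclusive = visually confirmed hit but inhibition not above 20%; inactive = no visual hit in the image check.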

Voltage-gated potassium channel subunit beta-2 (Rattus norvegicus), sequence (P62483 whole entry, looked up): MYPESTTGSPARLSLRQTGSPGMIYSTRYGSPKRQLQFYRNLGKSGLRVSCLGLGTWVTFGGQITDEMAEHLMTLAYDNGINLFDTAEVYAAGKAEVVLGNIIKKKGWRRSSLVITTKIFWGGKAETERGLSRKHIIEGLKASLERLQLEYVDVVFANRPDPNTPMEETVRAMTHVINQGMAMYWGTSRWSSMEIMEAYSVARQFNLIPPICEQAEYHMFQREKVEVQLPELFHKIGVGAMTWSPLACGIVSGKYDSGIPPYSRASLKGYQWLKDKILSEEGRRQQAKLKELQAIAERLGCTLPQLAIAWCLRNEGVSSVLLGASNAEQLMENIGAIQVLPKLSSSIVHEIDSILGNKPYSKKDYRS
Alpha-2C adrenergic receptor (Homo sapiens), sequence (P18825 whole entry, looked up): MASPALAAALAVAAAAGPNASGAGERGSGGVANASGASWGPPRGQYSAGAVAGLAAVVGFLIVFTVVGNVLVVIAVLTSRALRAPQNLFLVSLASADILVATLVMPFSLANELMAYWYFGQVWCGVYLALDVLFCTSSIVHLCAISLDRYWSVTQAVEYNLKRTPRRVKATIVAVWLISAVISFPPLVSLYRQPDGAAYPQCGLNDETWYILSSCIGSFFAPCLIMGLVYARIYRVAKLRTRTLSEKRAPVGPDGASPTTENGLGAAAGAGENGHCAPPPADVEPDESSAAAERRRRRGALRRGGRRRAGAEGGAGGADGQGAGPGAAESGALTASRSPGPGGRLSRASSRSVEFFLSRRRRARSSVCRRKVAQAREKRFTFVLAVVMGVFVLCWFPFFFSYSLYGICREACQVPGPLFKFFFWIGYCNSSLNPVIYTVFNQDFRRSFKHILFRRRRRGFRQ

For orientation: inhibition means the drop in the measured response relative to a control, in per cent. As for `O=C(CCn1c(=O)c2ccccc2n(CC(=O)NCCC2=CCCCC2)c1=O)NCc1ccco1`, the cell count in assay [1] came to 596. The inhibition is -10.9% (inactive) in assay [1], -9.8% (inactive) in assay [3], -4.87% (inactive) in assay [7] and 10.3% (inactive) in assay [8]. Further, in assay [2], the inhibition of aggregation is 25.7% (inactive). Moreover, the values for the nuclei count in assay [2] and in assay [3] were 102% and 82%, respectively. For the same compound, the fluorescence slope in assay [4] is -0.558 (inactive). Besides, the NADPH fluorescence slope in assay [5] was -3e-05 (inactive). The slope in assay [6] was 0.00599 (inactive).

On to `O=C(NCc1nc2ccccc2[nH]1)c1ccco1`, for which the cell count in assay [1] was determined as 440. In addition, the inhibition in assay [1] was 0.8% (inactive); in assay [3] it was -228% (inactive); in assay [7], -2.68% (inactive); in assay [8] it was -21.9% (inactive). In addition, the inhibition of aggregation in assay [2] was 1.3% (inactive). Besides, the figures for the nuclei count in assay [2] and in assay [3] were 113% and 140%, respectively. Also, the fluorescence slope in assay [4] is -0.38 (inactive). In assay [5], the NADPH fluorescence slope is -5.6e-05 (inactive). The slope in assay [6] is 0.00592 (inactive).

With `Nc1nnc(-c2cn(-c3ccccc3)nc2-c2ccccc2)o1`, the cell count in assay [1] is 523. Besides, the inhibition in assay [1] is -12.5% (inactive); in assay [3], -16.3% (inactive); in assay [7], -22.2% (inactive); in assay [8], -23.6% (inactive). For the same compound, the inhibition of aggregation in assay [2] is -7.1% (inactive). Moreover, the nuclei count in assay [2] came to 90.3%; in assay [3], 113%. Also, the fluorescence slope in assay [4] is -0.481 (inactive). Further, the NADPH fluorescence slope in assay [5] was 1.3e-05 (inactive). Moreover, in assay [6], the slope is 0.00498 (inactive).

Consider `COc1ccc(NC(=O)C23CCC(C)(C(=O)C2)C3(C)C)cc1` (centres undefined), for which the cell count in assay [1] was determined as 606. The inhibition in assay [1] was -7.7% (inactive); in assay [3], -111% (inactive); in assay [7], 12.6% (inactive); in assay [8], 17.8% (inactive). Moreover, in assay [2], the inhibition of aggregation is -15.6% (inactive). The nuclei count worked out at 103% in assay [2] and 108% in assay [3]. Moreover, in assay [4], the fluorescence slope was -0.6 (inactive). In addition, the NADPH fluorescence slope in assay [5] was 6.7e-07 (inactive). Moreover, the slope in assay [6] was 0.00539 (inactive).

On to `c1cncc(-c2nc3c4ccccc4nc(N4CCC(N5CCCCC5)CC4)n3n2)c1`, for which the cell count in assay [1] came out at 512. Also, the inhibition in assay [1] was -10.4% (inactive); in assay [3] it was -5.9% (inactive); in assay [7], 24.2% (inactive); in assay [8] it was 30% (inactive). In assay [2], the inhibition of aggregation is -10.8% (inactive). Further, the nuclei count came to 97.3% in assay [2] and 98.2% in assay [3]. Further, the fluorescence slope in assay [4] was -0.455 (inactive). The NADPH fluorescence slope in assay [5] was -0.000334 (inactive). The slope in assay [6] is 0.00496 (inactive).

As for `CCOCCn1c(CN2CCN(c3cccc(Cl)c3)CC2)nc2c1c(=O)n(C)c(=O)n2C`, the cell count in assay [1] was found to be 743. The inhibition is -15.7% (inactive) in assay [1], -20% (inactive) in assay [3], 1.6% (inactive) in assay [7] and 22.6% (inactive) in assay [8]. Further, the inhibition of aggregation in assay [2] is -5.1% (inactive). Moreover, the figures for the nuclei count in assay [2] and in assay [3] were 104% and 103%, respectively. In addition, the fluorescence slope in assay [4] is -0.592 (inactive). Besides, in assay [5], the NADPH fluorescence slope is -4.2e-05 (inactive). In addition, the slope in assay [6] is 0.00703 (inactive).

With `COc1ccc(NC(=O)c2oc3ccccc3c2NC(=O)c2ccco2)cc1`, in assay [1], the cell count amounted to 317. For the same compound, the inhibition was -4.8% (inactive) in assay [1], -4.1% (inactive) in assay [3], -10.3% (inactive) in assay [7] and -48.1% (inactive) in assay [8]. Further, the inhibition of aggregation in assay [2] was 23.6% (inactive). For the same compound, the nuclei count was determined as 95.9% in assay [2] and 95.1% in assay [3]. For the same compound, the fluorescence slope in assay [4] was -0.411 (inactive). In addition, the NADPH fluorescence slope in assay [5] was 2.7e-05 (inactive). Moreover, the slope in assay [6] is 0.00551 (inactive).

For `O=C(Nc1ccc(N2C(=O)C3C4C=CC(C4)C3C2=O)cc1)Nc1cccnc1` (centres undefined), the cell count in assay [1] stood at 426. The inhibition in assay [1] was 0% (inactive); in assay [3], -33.4% (inactive); in assay [7] it was 7.37% (inactive); in assay [8] it was 3.82% (inactive). Besides, the inhibition of aggregation in assay [2] was -7.7% (inactive). Besides, the nuclei count in assay [2] amounted to 104%; in assay [3] it was 112%. For the same compound, in assay [4], the fluorescence slope was -0.334 (inactive). The NADPH fluorescence slope in assay [5] is -2.1e-05 (inactive). In addition, the slope in assay [6] is 0.00357 (inactive).

As for `Cc1noc(/C=C/N(C)C)c1S(=O)(=O)N1CCCC(C(=O)NC2CCCCC2)C1` (centres undefined), the cell count in assay [1] was 625. For the same compound, the inhibition in assay [1] was 11.7% (inactive); in assay [3], 34.5% (inactive); in assay [7], 16.1% (inactive); in assay [8], 14.8% (inactive). The inhibition of aggregation in assay [2] is 7.9% (inactive). Further, the nuclei count turned out to be 93.6% in assay [2] and 62.5% in assay [3]. For the same compound, the fluorescence slope in assay [4] is -0.566 (inactive). Also, in assay [5], the NADPH fluorescence slope was 1.6e-05 (inactive). The slope in assay [6] is 0.0069 (inactive).

With `COc1ccc(C)cc1C(=O)CCC(=O)Nc1ccccc1N1CCOCC1`, in assay [1], the cell count came to 382. The inhibition was 8.3% (inactive) in assay [1], -18.1% (inactive) in assay [3], 18.5% (inactive) in assay [7] and 18.2% (inactive) in assay [8]. Moreover, in assay [2], the inhibition of aggregation is 3.1% (inactive). Further, the values for the nuclei count in assay [2] and in assay [3] were 103% and 113%, respectively. Moreover, the fluorescence slope in assay [4] is -0.605 (inactive). Besides, the NADPH fluorescence slope in assay [5] is -5.1e-05 (inactive). Further, in assay [6], the slope is 0.00373 (inactive).

With `COc1ccc(CCn2c(-c3ccco3)nc3ccccc3c2=O)cc1OC`, in assay [1], the cell count was found to be 425. Besides, the inhibition in assay [1] was -0.6% (inactive); in assay [3], -99.5% (inactive); in assay [7], -9.43% (inactive); in assay [8], -5.38% (inactive). The inhibition of aggregation in assay [2] was 2.8% (inactive). Moreover, the nuclei count stood at 107% in assay [2] and 120% in assay [3]. Besides, the fluorescence slope in assay [4] was -0.402 (inactive). Moreover, the NADPH fluorescence slope in assay [5] was -6.5e-05 (inactive). Also, the slope in assay [6] is 0.00555 (inactive).

For `Cc1ccc(S(=O)(=O)N2CCC(C(=O)N3CCN(Cc4ccccc4)CC3)CC2)cc1`, the cell count in assay [1] came out at 659. Further, the inhibition in assay [1] is -14% (inactive); in assay [3] it was -40.7% (inactive); in assay [7], 8.56% (inactive); in assay [8], 16.4% (inactive). Also, the inhibition of aggregation in assay [2] was 19% (inactive). For the same compound, the nuclei count in assay [2] was found to be 110%; in assay [3], 106%. Also, the fluorescence slope in assay [4] is -0.518 (inactive). Moreover, the NADPH fluorescence slope in assay [5] was -1.5e-05 (inactive). For the same compound, the slope in assay [6] was 0.0064 (inactive).

For the compound `Cc1cccn2c(=O)c3cc(C(=O)N4CCCc5ccccc54)n(C)c3nc12`, the cell count in assay [1] was 232. Moreover, the inhibition in assay [1] was 15.9% (inactive); in assay [3] it was 29.9% (inactive); in assay [7], 6.77% (inactive); in assay [8] it was 17.7% (inactive). Moreover, in assay [2], the inhibition of aggregation is 10.9% (inactive). Moreover, the nuclei count in assay [2] was 98.7%; in assay [3], 96%. The fluorescence slope in assay [4] was -0.556 (inactive). The NADPH fluorescence slope in assay [5] was -3.1e-05 (inactive). Moreover, the slope in assay [6] is 0.00631 (inactive).

On to `O=C(c1cccnc1NCc1ccccc1)N1CCOCC1`, for which the cell count in assay [1] worked out at 616. In addition, the inhibition in assay [1] was -26.5% (inactive); in assay [3] it was -53.4% (inactive); in assay [7], -13.7% (inactive); in assay [8], -5.42% (inactive). The inhibition of aggregation in assay [2] is 5.4% (inactive). Also, the nuclei count in assay [2] is 114%; in assay [3], 116%. The fluorescence slope in assay [4] was -0.613 (inactive). In addition, the NADPH fluorescence slope in assay [5] is 2e-05 (inactive). Further, in assay [6], the slope is 0.00541 (inactive).
